The text below walks through data of PubChem BioAssay (Tox21).

Calls of active or inactive are those of the source. Calls come from the whole dose curve; as a rule, active = well fitted curve in the direction sought with a large enough effect in the repeat runs; inconclusive = weak or mixed curves; inactive = flat fitted curve, though single readings scatter.
% is set by controls: 0 for no effect and ±100 for the full control effect.

This test can be described thus: qHTS assay to test for compound auto fluorescence at 535 nm (green) in HEK293 cells (AID 720680). As to conditions: green autofluorescence 485/535 nm; series mostly up to 91.3 µM; fluorescence, % of fluorescein: at the top concentration. The source says:
U.S. Tox21 Program National Center for Advancing Translational Sciences [NCATS] NIH Chemical Genomics Center [NCGC] U.S. Environmental Protection Agency [EPA] National Institutes of Environmental Health Sciences [NIEHS] National Toxicology Program [NTP] U.S. Food and Drug Administration [FDA] Tox21 Assay Overview: Compound auto fluorescence often interferes with screening of the compound library against various biological targets and signaling pathways. Some of these compounds may have fluorophoric properties. Such properties may interfere with the assay outputs resulting in false positives and/or negatives. To decrease such complications and ensure the compound activities are relevant in terms of biological response, the Tox21 10K compound library was screened for auto fluorescence. From the fluorophores used as reporter signals in our screening assays, the auto fluorescence equivalencies of compounds against three fluorophores have been evaluated: Triamterene, Fluorescein and Rose Bengal sodium for blue, green and red fluorescence, respectively. The fluorescence intensities were measured using Excitation/Emission wavelengths at 405/460nm, 485/535nm and 540/590nm for blue, green and red labels, respectively. This assay includes the green fluorescence data.
Tox21 Assay Protocol Summary: 2,000 HEK293 cells in 5 uL of culture medium containing 10% dialyzed FBS per well were dispensed into black wall/clear bottom 1536-well plates using a Multidrop Combi Dispenser (Thermo Scientific). The assay plates were incubated for 4-5 hr at 37C to allow cell attachment to the well bottom, followed by the transfer of 23 nL compound or DMSO vehicle by a pintool work station (Kalypsys, San Diego, CA). After the assay plates were incubated overnight at 37C and 5% CO2, fluorescence intensities in the assay plates were measured by an Envision (PerkinElmer, Shelton, CT) plate reader using three labels for measuring blue, green and red fluorescence at […] 460, 535 and 590nm respectively.
`O=C(O)CCc1nc2ccccc2[nH]1`: the “fluorescence, % of fluorescein” value is 0.113% [at 46 µM] (inactive).
With `COC(=O)Cc1cccc2ccccc12`, the “fluorescence, % of fluorescein” value was -0.0203% (inactive).
Same read-out and setting: the figure for `O=C(c1ccc(Cl)cc1)c1ccc(Cl)cc1` is 0.0117% (inactive); for `S=c1[nH][nH]c(=S)s1` it is -0.026% (inactive).
Still for that read-out and setting: the figure for `CC(=O)Nc1cccc(N)c1` is -0.233% [at 95.7 µM] (inactive); for `CC(=O)c1ccc(Cl)c(Cl)c1Cl` it is -0.0553% (inactive); for `CCCCCCCCCCCCCCCCN` it is 0.0283% [at 46 µM] (inactive).
Still for that read-out and setting: under `Nc1ccc(-c2ccc(F)cc2)cc1` stands -0.224% (inactive).
As to `NCCOCCOCCN`, the “fluorescence, % of fluorescein” value is 0.0204% (inactive).
Take `CC1=C(C)C(=O)C(CCCCC#CCCCC#CCO)=C(C)C1=O`: the “fluorescence, % of fluorescein” value is 0.0511% [at 46 µM] (inactive).
Consider `CC(C)(C)NCC(O)COc1ccc(NC(=O)NC2CCCCC2)cc1` (stereo not given), for which the “fluorescence, % of fluorescein” value is 0.0682% [at 46 µM] (inactive).
Regarding `CCCCCCCCC(=O)OCC(C)OC(=O)CCCCCCCC` (stereo not given), the “fluorescence, % of fluorescein” value is 0.0357% [at 95.7 µM] (inactive).
Same read-out and setting: under `Cc1ccc(S(=O)(=O)NC(=O)NC2CCCC2)cc1` stands -0.0568% [at 46 µM] (inactive); under `O=C(O)c1c2ccccc2cc2ccccc12`, 0.0003% (inactive); under `CC(C)=CCCC(C)C=O` (stereo not given), 0.0023% (inactive).
The same measure, in the same setting: the figure for `CCCC1CCCC(=O)O1` (stereo not given) is -0.0909% (inactive); for `CCCCCCCCCCCCN1CCOCC1` it is 0.12% (inactive).
Still for that read-out and setting: under `O=[N+]([O-])c1ccccc1CCO` stands 0.0673% [at 95.7 µM] (inactive).
As to `O=C(O)COCC(=O)O`, the “fluorescence, % of fluorescein” value was -0.0569% (inactive).
Same read-out and setting: the figure for `C1CCN(CN2CCCCC2)CC1` is -0.135% (inactive); for `CCCCCCCCCCCCCCCCCCCl` it is -0.0209% [at 3.72 µM] (inactive).
Still for that read-out and setting: under `CC(C)Oc1ccccc1O` stands -0.107% (inactive).
For the compound `Nc1ccc(C(=O)Oc2ccccc2)c(O)c1`, the “fluorescence, % of fluorescein” value was -0.213% [at 46 µM] (inactive).
The same measure, in the same setting: the figure for `CC(O)C(C)O` (stereo not given) is -0.017% [at 95.7 µM] (inactive); for `CC(=O)OCC(=O)[C@@]1(O)CC[C@H]2[C@@H]3CCC4=CC(=O)C=C[C@]4(C)[C@@]3(F)[C@@H](O)C[C@@]21C` it is -0.0592% [at 18.6 µM] (inactive).
Regarding `CCOC(C)OCC`, the compound was called inactive.
As for `O=C(O)c1cccnc1Nc1cccc(C(F)(F)F)c1`, the “fluorescence, % of fluorescein” value was 0.126% [at 46 µM] (inactive).
Take `C/C=C1\[C@H]2C=C(C)C[C@]1(N)c1ccc(=O)[nH]c1C2`: the “fluorescence, % of fluorescein” value was 0.0305% [at 46 µM] (inactive).
Same read-out and setting: under `CCOc1cc(OCC)c(C(C)=O)cc1OCC` stands 0.0231% (inactive); under `O=C(O)CNc1ccccc1`, -0.124% (inactive); under `Cc1cc(C)n(CO)n1`, -0.0844% (inactive).
`CCc1cnc(C(=O)O)c(C(=O)O)c1`: the “fluorescence, % of fluorescein” value was -0.0523% [at 95.7 µM] (inactive).
In the case of `C1=COCCC1`, the “fluorescence, % of fluorescein” value was -0.135% (inactive).
On to `C[C@]12CCC(=O)C=C1[C@@H]1C[C@@H]1[C@H]1[C@@H]3[C@@H]4C[C@@H]4[C@@]4(CCC(=O)O4)[C@@]3(C)CC[C@@H]12`, for which the “fluorescence, % of fluorescein” value was -0.0659% [at 46 µM] (inactive).
Still for that read-out and setting: the figure for `N#C[C@@H]1CC(F)(F)CN1C(=O)CNC1CC2CCC(C1)N2c1ncccn1` (stereo not given in full) is 0.297% (inactive); for `O=[N+]([O-])c1cccc(I)c1` it is 0.0176% (inactive).
The same measure, in the same setting: the figure for `C=CC(=O)OCCCCCCCCCC` is -0.0245% (inactive); for `CCCC(=O)OCCC(C)C` it is -0.0979% (inactive); for `O=C(O)c1ccncc1` it is 0.0023% [at 95.7 µM] (inactive).
With `Nc1ccc(F)cc1F`, the “fluorescence, % of fluorescein” value was -0.239% [at 95.7 µM] (inactive).
